Hits are enriched below; roughly 4.1% of the tested compounds scored in any of these assays.
hgDAF12 agonist: agonists of H. glycines DAF-12 nuclear receptor; HEK293 GAL4-hgDAF12 UAS-luciferase reporter, agonist luminescence; normalized to butyrate control; activation, % at 6.8 µM; hit rate 1.8% among 370,000;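 active = activation above a cutoff set at the mean of all screened compounds plus 3 SD, cut at about 10% in these data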;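 also: 0% = DMSO wells and 100% = sodium butyrate wells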
DAX1 inh-1: DAX1 (NR0B1) inhibition, primary screen | HEK293T StAR-luciferase reporter, SF-1/DAX-1 repression relief | inhibition, % at 6.8 µM | hit rate 1.1% among 370,000 | AID 652010;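 active = inhibition above the mean over all tested compounds plus 3 SD, cut at about 3.6% in these data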;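 also: 0% = DAX-1 cells with DMSO and 100% = cells lacking DAX-1 with DMSO; higher inhibition means more luminescence from relief of DAX-1 repression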
DAX1 inh-2: inhibitors of human orphan nuclear receptor DAX1 (NR0B1); P51843; HEK293 Gal4-DAX1 luciferase reporter, luminescence; inhibition, % at 6.75 µM; hit rate 0.99% among 340,000; AID 504766;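 active = inhibition above the mean over all tested compounds plus 3 SD, cut at about 4.2% in these data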;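 also: 0% = DAX1-transfected cells with DMSO and 100% = empty-vector control cells with DMSO; inhibition shows as a rise in luminescence from relieved DAX1 repression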
Target sequence (P51843 207-470 limits assumed): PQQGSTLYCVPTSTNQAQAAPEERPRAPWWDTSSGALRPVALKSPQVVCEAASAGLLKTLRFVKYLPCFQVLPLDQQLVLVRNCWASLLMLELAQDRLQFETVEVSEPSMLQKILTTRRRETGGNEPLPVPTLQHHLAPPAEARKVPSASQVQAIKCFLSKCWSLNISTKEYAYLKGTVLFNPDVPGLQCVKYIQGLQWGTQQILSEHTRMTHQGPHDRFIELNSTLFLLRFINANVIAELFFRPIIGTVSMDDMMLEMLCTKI
ssDAF12 agonist: S. stercoralis DAF-12 activation, primary screen; HEK293 ssDAF-12/GRIP1 lit1-tk-luc reporter, luminescence; % of 3 µM dafachronic acid response; activation, % at 6.8 µM; hit rate 1% among 370,000; AID 652126;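 active = activation above the mean over all tested compounds plus 3 SD, cut at about 0.9% in these data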;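 also: 0% = DMSO-only wells and 100% = 3 µM delta7-dafachronic acid wells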
hcDAF12 agonist: activators of H. contortus DAF-12 nuclear receptor. HEK293 hcDAF-12 lit1-tk-luc reporter, luminescence; 0% DMSO, 100% Δ7-dafachronic acid. activation, % at 6.8 µM. hit rate 1.4% among 370,000. AID 652067;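 active = activation above the mean of all tested compounds plus 3 SD, cut at about 5.5% in these data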;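 also: 100% = response to 3 µM Δ7-dafachronic acid high control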
DAX1 inh confirm: confirmation of human DAX1 (NR0B1) inhibitors; shares compounds with DAX1 inh-1; HEK293T StAR-promoter luciferase reporter, SF-1/DAX-1 repression; inhibition, % at 6.8 µM; hit rate 87% among 2,400; AID 652134;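 active = inhibition above the average of every tested compound plus 3 SD, cut at about 3.8% in these data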;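 also: 0% = DAX-1 cells with DMSO and 100% = no DAX-1 control cells with DMSO; active compounds raise luminescence by relieving repression of the StAR reporter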
SF1 AF2mut Luc: nonselective inhibitor or artifact in SF-1 mutant DAX1 counter-screen; inhibition, % at 6.8 µM; hit rate 78% among 2,400; HEK293 StAR-luciferase, SF-1 AF2 mutant, luminescence; shares compounds with DAX1 inh-1;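 active = inhibition above the mean of all tested compounds plus 3 SD, cut at about 3% in these data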;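 also: 0% = DAX-1 transfected cells with DMSO and 100% = cells without DAX-1 with DMSO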
* = called active by the depositor; x = not tested or not shown.

SMILES	hgDAF12 agonist	DAX1 inh-1	DAX1 inh-2	ssDAF12 agonist	hcDAF12 agonist	DAX1 inh confirm	SF1 AF2mut Luc
CC(=O)c1ccc(NC(=O)c2cnn3ccccc23)cc1	5	5.8*	-3	-1	4	5.3*	2
COc1cccc(OCc2cc(C(=O)N(C)Cc3nccn3C)no2)c1	8	5.4*	1	0	0	6.8*	4.6*
Cn1c(=O)c(-c2cccc(Cl)c2)c(O)c2ccccc21	-2	0	3	-1	-1	x	x
O=C(Nc1ccc(Cl)cc1Cl)c1ccc2c(=O)n3c(nc2c1)CCC3	5	8.7*	3	0	3	11*	7.5*
Cc1ccc(NC(=O)C[n+]2cc(-c3ccccc3)n3c2CCC3)cc1	-1	0	x	-1	-1	x	x
CC1CCCCN1C(=O)c1cc(-c2ccc(Cl)c(Cl)c2)on1 (centres undefined)	7	0	1	-1	-1	x	x
O=C1c2ccccc2C(=O)N1CCOc1ccccc1Br	6	4.8*	2	1	1	4.3*	1
COCc1[nH]nc2c1C(c1ccccc1)N(Cc1ccccc1)C2=O (centres undefined)	-4	0	x	-1	2	x	x
CCOC(=O)C1CCCN(C(=O)CC(c2ccccc2)c2ccccc2)C1 (centres undefined)	1	0	-1	-2	-2	x	x
CCCN1CCN(CCCNC(=O)c2ccc3c(c2)NC(=O)c2ccccc2S3)CC1	2	6.1*	1	-1	1	4.4*	1
O=C(c1ccncc1)N(c1ccc(N2CCOCC2)cc1)C(c1ccccc1)c1nc2ccccc2[nH]1 (centres undefined)	13*	5.3*	x	0	6.2*	7.7*	4.9*
CCCCOCCCNC(=O)C[C@H]1C[C@@]2(C(=O)OC)C(=C[C@H](C(C)(C)C)O[C@@H]2C)N(Cc2cccc3ccccc23)C1=O	-2	-1	x	-2	-2	x	x
O=C(NCCC1=CCCCC1)c1ccc([N+](=O)[O-])cc1	13*	4.6*	3	-1	5	13*	7.2*
O=C(NC1CCCCN(Cc2cccc(Cl)c2)C1=O)c1cccc(F)c1 (centres undefined)	-2	0	x	-2	-3	x	x
O=C(/C=C/c1ccco1)NCc1ccc2c(c1)OCO2	2	1	-1	-2	0	x	x
CCOC(=O)Cc1nc(N2CCN(C=O)CC2)c2c(C)c(C(=O)OCC)sc2n1	3	0	x	-2	-3	x	x
COc1ccc(N=C2C(=S)N(c3ccc(OC)cc3)C(=NS(=O)(=O)c3ccccc3)N2c2ccccc2)cc1	13*	8.2*	2	0	5	2	4.2*
Cc1ccc(S(=O)(=O)N2[C@@H](Cc3ccccc3)CO[C@H]2CC(=O)c2ccccc2)cc1	-1	-1	x	-1	1	x	x
O=C(NC(=S)Nc1ccc2nc[nH]c2c1)c1ccccc1	6	6.5*	1	0	0	5.9*	3.1*
COCCn1c(/C=C/c2ccccc2)nc2ccccc21	11*	9.8*	1	0	3	9.7*	3.5*
Cc1cc(C)cc(NC(=O)C(=O)NCCCN2CCCC2=O)c1	6	7.1*	2	0	5.8*	5.1*	5.3*
CCN(c1ccc(OCC(=O)OCC(=O)c2c(N)n(C)c(=O)n(C)c2=O)cc1)S(=O)(=O)c1ccccc1	-1	5.2*	0	-1	-1	2	2
O=C(CCNC(=O)c1ccc(Cl)cc1)NCCC1=CCCCC1	9	5.4*	1	0	1	5.8*	5.8*
CCCN1CCN(C(=O)c2cc3c(s2)-c2ccccc2OC3)CC1	5	5.4*	1	0	4	9.9*	5.2*
Cc1ccc(C)c(-c2nnc(NC(=O)CCS(=O)(=O)c3ccccc3)o2)c1	-3	0	1	0	-1	x	x
SMILES	hgDAF12 agonist	DAX1 inh-1	DAX1 inh-2	ssDAF12 agonist	hcDAF12 agonist	DAX1 inh confirm	SF1 AF2mut Luc
CC(C)[C@H]1/C(=C/C2CC2)N2C(=O)C[C@H](c3cccc(C(F)(F)F)c3)N=C2N1Cc1ccc2c(c1)OCO2	-1	x	x	-1	-2	x	x
Cc1ccc(/C=N/NC(=O)c2ccc3c(c2)OCCO3)s1	6	2	4	0	3	x	x
C[N+]1=C(N)N[C@@]2(C=C3CCCCC3n3c(=O)n(-c4ccccc4)c(=O)n32)C1 (some centres undefined)	-2	-1	x	-1	-1	x	x
OC(c1ccccc1)(c1ccccc1)C1CCN(CCCOc2ccncc2)CC1	1	1	x	0	0	x	x
Cc1ccc(OC(=O)c2cccc(S(=O)(=O)N3CCCC3)c2)c(-n2nc3ccccc3n2)c1	11*	2	4	-1	1	x	x
CC(OC(=O)c1ncc(Cl)c(Cl)c1Cl)C(=O)NC1(C#N)CCCCC1 (centres undefined)	2	0	0	0	1	x	x
CCCCC(=O)OCc1nc2ccccc2s1	3	0	2	0	4	x	x
CCC(C)NC(=O)c1ccc2c(SCC(=O)O)c3c(nc2c1)CCCC3 (centres undefined)	3	0	0	-1	-2	x	x
CCCCNC(=O)C1(C(=O)c2ccc(OC)cc2)CC(C(=O)OCC)=NO1 (centres undefined)	0	0	x	-1	-1	x	x
CC(C)c1ccc2nc(N)sc2c1	11*	5.9*	3	-1	5.8*	11*	6.6*
O=C(/C=C/c1cccs1)Nc1scc(-c2ccccc2)c1C(=O)O	13*	4.7*	0	0	3	7.3*	3.6*
O=C(NCCC1=CCCCC1)c1ccc(F)cc1	11*	6.4*	-1	0	5	18*	6.3*
CCc1ccc(NC(=O)Nc2ccon2)cc1	5	4.6*	3	0	3	5.6*	5.4*
CC(=O)c1sc(NC(=O)c2ccc3c(c2)OCO3)nc1C	12*	9.4*	2	0	4	9.5*	6.5*
Cn1cncc1C#Cc1c(C=O)n(C)c2ccccc12	-3	1	0	-1	-2	x	x
C/C(=N\NC(=O)c1ccccc1O)c1ccc(NC(=O)Cc2ccccc2)cc1	8	7.2*	0	0	3	6.3*	3.6*
COc1ccc(/C=C/c2cc(O)cc(O[C@@H]3O[C@H](CO)[C@@H](O)[C@H](O)[C@H]3O)c2)cc1O	10	5.2*	x	0	4	13*	7.4*
O=C(COC(=O)c1ccccc1-n1cnnn1)c1ccc(F)cc1	7	7.7*	3	0	4	7.5*	5.6*
Cc1noc(C(=O)Nc2cccnc2Cl)c1Cl	-1	0	1	0	0	x	x

Screens deposited in PubChem by The Scripps Research Institute Molecular Screening Center.
